Sampled rows, rich in hits. Any-hit rate of the full collection: about 1.7%.
Vif imaging: HIV Vif self-association inhibitors, primary screen, imaging, HEK293T, single point; HEK293T cells, Vif self-association by quenched fluorescence, 24 h; inhibition, % at 7.49 µM; 340,000 compounds, 0.35% hits; AID 602346, 2012; in the data active = inhibition above about 50%, passing the limit was not always enough
CFTR F508del cor: F508del CFTR correction, initial screen, CFBE line, single point. CFBE cells, YFP halide quenching; stimulated with forskolin plus potentiator P3; % fluorescence drop versus neutral controls. activity (quench increase), % at 7.58 µM. 350,000 compounds, 0.36% hits. AID 720511, 2013;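 active = mean added fluorescence quench of at least 8% versus neutral control, with both replicates also reaching 8%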;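 also: cells transiently co-express mutant CFTR-F508del with the halide-sensitive YFP; corrector assay measuring rescue of mutant channel to the surface after 24 h compound exposure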
FGF22 binding: binders of human FGF22 protein, primary screen, FGF22 synaptogenesis inhibitor project, biophysical, thermal shift, single point. Fibroblast growth factor 22 (Homo sapiens), Q9HCT0. AID 651658, 2012. 340,000 compounds, 1.5% hits. activity (Tm shift, normalised), % at 9.99 µM. recombinant FGF22 thermal shift, SYPRO orange fluorescence; percent of sucrose octasulfate shift, DMSO zero;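 active = mean Tm shift, scaled 0 neutral to 100 positive control, at about 1.3% or above, every replicate too, limit read from the data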
Target sequence (Q9HCT0 whole entry, looked up): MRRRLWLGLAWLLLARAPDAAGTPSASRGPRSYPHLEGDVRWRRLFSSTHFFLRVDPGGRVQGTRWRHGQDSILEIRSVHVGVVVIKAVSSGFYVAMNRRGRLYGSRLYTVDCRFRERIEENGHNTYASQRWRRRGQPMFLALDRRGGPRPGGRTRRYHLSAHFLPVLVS
* marks the source's active call; other numbers are inactive results; x = no result given.

SMILES	Vif imaging	CFTR F508del cor	FGF22 binding
O=C(Nc1ccccc1)C1CCCN(C(=O)c2ccc(Cl)cc2)C1 (stereo not drawn)	1.9	3.6	43.0*
CC(=O)Nc1ccc(S(=O)(=O)Nc2cccc(-c3nc4cc(C)ccc4o3)c2)cc1	-1.6	10.9*	0.3
COCCNC(=O)C[C@@H]1C[C@@H]2c3cc(NC(=O)Nc4ccc(C(F)(F)F)cc4)ccc3O[C@@H]2[C@H](CO)O1	x	1.3	-0.2
Cc1ccc(N(Cc2ccc(C(=O)NN=C3CCN(C)CC3)cc2)S(C)(=O)=O)cc1C	64.1*	x	x
C[C@@H](O)C#Cc1cnc2c(c1)C(=O)N([C@@H](C)CO)C[C@H](C)[C@@H](CN(C)C(=O)c1ccccc1F)O2	x	-1.1	-0.1
O=C(NCC1CCCO1)C1CCN(C2CCN(Cc3ccco3)CC2)CC1 (stereo not drawn)	-2.0	-2.1	43.6*
COc1ccc(NC(=O)CN2C(=O)N(C)Cc3ccccc32)c(C)c1	2.0	1.7	44.1*
COc1cccc(C(=O)CN2CCN(S(=O)(=O)c3cccc([N+](=O)[O-])c3)CC2)c1	2.1	-3.6	43.0*
Cc1cccc(NC(=O)COc2ccc(/C=C\c3[nH]c(=O)[nH]c(=O)c3[N+](=O)[O-])cc2)c1	-1.7	-0.7	43.7*
O=C1c2ccccc2CCC12OC2c1ccncc1 (stereo not drawn)	x	x	-0.2
S=C(NCCc1ccc(Cl)cc1)NC1CC1	8.1	-1.2	44.1*
Cc1[nH]c2ccccc2c1C(=O)CCl	-0.6	1.6	0.0
c1ccc(Nc2nc(N3CCCC3)nc(N3CCOCC3)n2)cc1	32.9	-1.4	0.1
CC(=O)c1ccc(NC(=O)COC(=O)C2CCN(S(=O)(=O)c3cccs3)CC2)cc1	11.6	-0.7	0.2
CCOC(=O)Nc1ccccc1C(=O)N1CCOCC1	5.9	x	x
Cc1nn(-c2ccccc2)c(N)c1Sc1ccc([N+](=O)[O-])cc1	-1.6	x	x
O=C(CCCn1c(=S)[nH]c2ccccc2c1=O)N1CCN(c2cccc(Cl)c2)CC1	107.2*	x	x
Cc1ccc(S(=O)(=O)Nc2ccc3c(c2)C(=O)N([C@H](C)CO)C[C@@H](C)[C@H](CN(C)C(=O)NC(C)C)OCCCC[C@@H](C)O3)cc1	x	1.8	0.6
C[C@@H]1CN([C@H](C)CO)C(=O)c2cc(NC(=O)Nc3ccc4c(c3)OCO4)ccc2O[C@@H]1CN(C)Cc1ccc(Cl)c(Cl)c1	x	-1.9	0.0
COc1ccccc1-c1ccc2n(c1=O)C[C@H]1[C@H](CO)[C@@H](C(=O)NCC3CC3)N(S(C)(=O)=O)[C@@H]21	x	x	-0.4
C[C@@H]1CCCCO[C@@H](CN(C)Cc2ccc(C(F)(F)F)cc2)[C@H](C)CN([C@@H](C)CO)C(=O)c2cc(NS(C)(=O)=O)ccc2O1	x	-0.7	-0.1
Cc1cccc(-c2cc(C(=O)Nc3ccc4c(c3)OCCO4)c3ccccc3n2)c1	-3.9	x	x
Cc1cc(/C=C2/C(=O)N(C)C(=S)N2C)ccc1N1CCCC1	31.3	5.7	42.9*
Cn1c(Cl)c(/C=N/OC(=O)C(C)(C)C)c2ccccc21	2.8	-2.1	0.2
CC(C)(C)c1[nH]nc2c1C(c1ccco1)C(C#N)=C(N)O2 (stereo not drawn)	-1.9	-1.5	43.9*
SMILES	Vif imaging	CFTR F508del cor	FGF22 binding
CNC(=O)C[C@@H]1CC[C@H]2[C@@H](COC[C@@H](O)CN2C(=O)c2ccc3c(c2)OCO3)O1	x	-0.9	0.0
CCNC(=O)C[C@@H]1CC[C@@H]2[C@@H](COc3ccc(NC(=O)Nc4ccc(Cl)cc4)cc3C(=O)N2C)O1	x	-0.5	0.0
COc1ccc(NC(=O)C(=O)NCC2CCCN2S(=O)(=O)c2cccs2)cc1 (stereo not drawn)	0.5	16.6*	0.1
NC(=S)N/N=C/c1cccc(O)c1O	10.1	-2.8	0.4
CC(C)c1cccc(-c2csc(C(O)c3ccco3)n2)c1 (stereo not drawn)	-8.6	8.9*	-0.3
CCN(C(=O)CSc1nc2ccc([N+](=O)[O-])cc2s1)c1c(N)n(Cc2ccccc2)c(=O)[nH]c1=O	-0.9	-3.1	-0.1
O=C1OC[C@@H]2CCCN2C(=O)[C@@H](CC(=O)N(CCO)Cc2ccccc2)C/C=C\CC[C@H]1Cc1ccc(F)cc1	6.7	1.6	-0.2
COc1cccc(NC(=O)N2C[C@@H](O)COC[C@H]3O[C@@H](CC(=O)NC4CCCC4)CC[C@@H]32)c1	x	3.3	0.1
O=C1NCCNC(=O)c2ccccc2OCCOc2ccccc21	35.5	0.4	0.8
CN(C)CC#Cc1ccc([C@H]2[C@@H](CO)N3C(=O)CN(C(=O)c4ccccc4)C[C@H]23)cc1	x	-1.8	x
COc1ccc(NC(=O)NNC(=O)COc2ccc(Cl)cc2C)cc1OC	2.8	-0.7	-0.1
CC(C)N(C(=O)[C@H]1C[C@H](CC(=O)NCCCN(C)C)C(=O)N2CCc3c([nH]c4cc(CCC(=O)N(C)C)ccc34)[C@]12C)C(C)C	x	3.1	-0.4
O=C(CCCCCn1c(=S)[nH]c2ccc(N3CCOCC3)cc2c1=O)NCc1ccc(Cl)cc1	-3.7	-1.3	0.0
N#Cc1cccc(-c2ccc(C3[C@H]4CNC[C@@H]3N4C(=O)Nc3cccc(F)c3)cc2)c1 (stereo partly drawn)	x	-2.1	x
O=C(COC(=O)C1CCCN1C(=O)C12CC3CC(CC(C3)C1)C2)c1ccc(Br)cc1 (stereo not drawn)	16.7	-1.0	44.4*

Source: PubChem BioAssay
